Bioassay records from PubChem BioAssay.
TrxR1 substrate = qHTS Assay for Substrates of Mammalian Selenoprotein Thioredoxin Reductase 1 (TrxR1): qHTS; purified TrxR1 substrate turnover, NADPH consumption readout; Potency, µM (top dose mostly 114 µM); hit rate 0.01% among 390,000; AID 588456, 2011; further: nearly all actives have a fitted effect of over 50% in size
Target sequence (O89049 whole entry, looked up): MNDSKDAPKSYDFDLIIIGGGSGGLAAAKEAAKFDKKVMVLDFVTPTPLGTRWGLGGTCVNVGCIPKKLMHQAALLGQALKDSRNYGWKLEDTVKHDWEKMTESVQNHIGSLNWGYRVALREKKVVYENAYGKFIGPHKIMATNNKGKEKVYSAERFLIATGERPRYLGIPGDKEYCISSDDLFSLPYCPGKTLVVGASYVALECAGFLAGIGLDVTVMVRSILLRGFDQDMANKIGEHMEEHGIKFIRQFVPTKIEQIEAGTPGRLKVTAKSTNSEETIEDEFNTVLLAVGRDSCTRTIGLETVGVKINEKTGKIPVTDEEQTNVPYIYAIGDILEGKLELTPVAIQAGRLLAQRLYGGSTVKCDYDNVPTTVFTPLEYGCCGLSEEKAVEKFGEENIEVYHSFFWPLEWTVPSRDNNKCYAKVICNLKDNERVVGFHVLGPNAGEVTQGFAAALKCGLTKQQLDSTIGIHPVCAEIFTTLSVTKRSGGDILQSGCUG
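Rat TrxR1, dispensed at 90 nM, was prereduced with 400 uM NADPH (final) for 5 min at ~22 deg C, then incubated with compound 15 min before 400 uM selenite. A first-read NADPH fluorescence drop versus no-compound background flagged substrates.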
rTrxR1 inhibitor = qHTS Assay for Inhibitors of Mammalian Selenoprotein Thioredoxin Reductase 1 (TrxR1): qHTS. Thioredoxin reductase 1, cytoplasmic (Rattus norvegicus), O89049. recombinant rTrxR1, NADPH fluorescence consumption, selenite substrate. Potency, µM (doses to about 114 µM), usual class: inhibitors. hit rate 1% among 390,000. AID 588453, 2011; further: nearly all actives have a fitted effect of over 65% in size
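Rat TrxR1 (90 nM in the dispensed reagent) was pre-reduced with 400 uM NADPH for 5 min at room temperature, then incubated with compound for 15 min. After 400 uM selenite was added, NADPH fluorescence (Ex 340/Em 450 nm) was followed for 8 min.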
A549 tox = Nrf2 qHTS screen for inhibitors: counterscreen for cytotoxicity; A549 ARE-Fluc cells, CellTiter-Fluor viability, 18-24 h; Potency, µM (titrated, usually from 46 µM), actives largely listed as inhibitors; hit rate 0.16% among 390,000
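A549 ARE-Fluc cells in 5% FBS OPTI-MEM, 5000 cells/well, rested 2 h then exposed to compounds in concentration-response for 18-24 h at 37 °C. Viability by CellTiter-Fluor fluorescence (Ex 405/Em 525) after 30 min; luciferase luminescence (BugLite, 15 min, RT) read afterwards.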
Mito fusion act = qHTS Assay for Small Molecule Inhibitors of Mitochondrial Division or Activators of Mitochondrial Fusion. AID 485298, 2010. S. cerevisiae fusion-defective mutant growth rescue, CellTiterGlo 48 h. hit rate 0.23% among 320,000. Potency, µM (series often up to 46.1 µM), usual class: activators; further: nearly all actives have a fitted effect of over 45% in size
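Growth-rescue viability read-out: after 48 h at the non-permissive 37C in glycerol/ethanol YPEG, yeast mitochondrial fusion mutants are measured by CellTiterGlo luminescence; compounds (23 nl pinned per well) restoring growth score as division inhibitors or fusion activators.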
Nrf2 inh = Nrf2 qHTS screen for inhibitors; A549 ARE-Fluc reporter, luciferase luminescence, 18-24 h; Potency, µM (top dose mostly 46 µM), most hits filed as inhibitors; hit rate 2.1% among 360,000; further: nearly all actives have a fitted effect of over 60% in size
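Quantitative HTS in A549 cells stably bearing an antioxidant response element-firefly luciferase construct. Inhibition of Nrf2-driven transcription was scored by luminescence after 18-24 h of compound exposure at 37 °C.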
IDH1 R132H inh = qHTS for Inhibitors of mutant isocitrate dehydrogenase 1 (IDH1): qHTS. Isocitrate dehydrogenase [NADP] cytoplasmic (Homo sapiens), O75874. IDH1-R132H enzyme, NADPH consumption, diaphorase/resazurin fluorescence. Potency, µM (titrated, usually from 76.6 µM), usual class: inhibitors. hit rate 0.093% among 390,000. AID 602179, 2012; further: nearly all actives have a fitted effect of over 65% in size
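IDH1-R132H (0.5 ug/mL) preincubated 30 min with compound, then NADPH (0.016 mM) and alpha-KG (2 mM) added; 80 min at RT, pH 7.5. Remaining NADPH coupled via diaphorase/resazurin to fluorescence (540/590 nm); concentration-response curves normalized to no-enzyme control.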
Hits are given with their value; . = inactive; ? = inconclusive; / = no result given; [ ] = dose if it differs, or a comment. A selection: hits, their analogues and other compounds. The true share with any hit is near 3.1%. The call rests on the fitted dose curve; in most records, active means well fitted curve in the direction sought with a large enough effect; inconclusive means small, poorly fitted or top-dose-only effect, or another doubt; inactive means no such curve, though single readings can be large; an effect the other way counts as inactive or inconclusive.

SMILES	TrxR1 substrate	rTrxR1 inhibitor	A549 tox	Mito fusion act	Nrf2 inh	IDH1 R132H inh
CCNC(=S)Nc1cccc([N+](=O)[O-])c1	/	/	/	.	/	/
O=C(c1ccccc1Br)N(Cc1ccco1)Cc1ccco1	.	.	.	/	.	.
COc1cc(OC)c(NC(=O)Nc2ccc3c(c2)N(C)C(=O)c2ccccc2S3)cc1Cl	.	.	.	/	20.6µM	.
Cc1ccc(NC(=O)c2nc(S(=O)(=O)Cc3ccccc3C)ncc2Cl)cc1C	.	32µM	.	.	.	.
O=C(CCS(=O)(=O)c1ccccc1)N(CCCN1CCOCC1)c1nc2c(F)cccc2s1	.	3.2µM	.	.	.	.
O=C1CCc2cc(S(=O)(=O)Nc3cc(F)cc(Cl)c3)c(F)cc2N1	/	/	?	/	.	/
CCC1CN(C(=O)Nc2cc(OC)cc(OC)c2)c2ccccc2S1 (centres undefined)	.	.	.	/	.	.
Cc1ccc(C)c(NC(=O)Cn2c(=O)n(CC3CCCO3)c(=O)c3ccccc32)c1 (centres undefined)	.	.	.	/	.	.
COc1cccc(NC(=O)Cn2nc(N3CCN(c4ccccc4)CC3)ccc2=O)c1	.	.	.	/	.	.
O=[N+]([O-])c1cc([N+](=O)[O-])c2cc3ccccc3nc2c1	.	45µM	.	.	.	.
COc1cc2c(NC3CCN(C)CC3)nc(N3CCCN(C)CC3)nc2cc1OCCCN1CCCC1	.	50µM	/	/	/	/
CCc1ccc(N(CC)C(=O)c2sc3nc4n(c(=O)c3c2C)CCCC4)cc1	.	?	.	/	.	.
CCc1nn(CC(=O)NCc2cccc(OC)c2OC)c(=O)c2cc3occc3n12	.	.	.	/	.	/
O=S(=O)(Nc1cccc2cccnc12)c1ccc2ccccc2c1	.[0.457 µM]	.	.	/	5.2µM	/
CCOC(=O)c1ccc(NC(=O)CCc2c(C)n(CC)c3cc(-c4ccccc4OC)nn3c2=O)cc1	.	.	.	/	.	.
COc1ccc(S(=O)(=O)c2c(SC)nn(CC(=O)Nc3ccc(C)c(Cl)c3)c2N)cc1	.	.	?	/	23µM	.
CCCCc1nn2c(=O)cc(COC(=O)COc3ccc(C)cc3)nc2s1	.	.	.	/	.	.
O=C(c1cccs1)N1CCCC(N2CCN(c3cccc(C(F)(F)F)c3)CC2)C1 (centres undefined)	.	.	.	.	20.6µM	.
O=C(COc1ccccc1C(=O)OCC(=O)Nc1cccc2ccccc12)Nc1ccc(Br)cc1	.	.	/	/	/	/
N#C/C(=C/c1ccc(N2CCCCCC2)o1)c1ccc(F)cc1	.	5µM	.	/	?	.
COc1cc(-c2nn3c(-c4cc(-c5ccccc5)n[nH]4)nnc3s2)cc(OC)c1OC	.[0.0914 µM]	.	?	/	21µM	/
O=C(CSc1nnc(C2CCCCC2)n1-c1ccccc1)NCc1ccco1	.	13µM	.	.	?	.
Cc1ccc(NS(=O)(=O)c2ccc3c(c2)CCCC(=O)N3)cc1C	/	/	.	/	?	/
Cc1ccc(S(=O)(=O)/N=C2/C=C(C3C(=O)CC(C)(C)CC3=O)C(=O)c3ccccc32)cc1	.	17.8µM	.	.	.	.
C[C@H](CO)N1C[C@H](C)[C@@H](CN(C)Cc2ccc(Oc3ccccc3)cc2)Oc2c(NC(=O)C3CC3)cccc2C1=O	.	.	.	/	23µM	.
SMILES	TrxR1 substrate	rTrxR1 inhibitor	A549 tox	Mito fusion act	Nrf2 inh	IDH1 R132H inh
CCS(=O)c1ccccc1C(=O)OCC(=O)Nc1cccc(S(=O)(=O)N2CCCCC2)c1 (centres undefined)	.	.	.	.	21µM	.
CCSC1(SCC)N=C(N)C2(C#N)C(c3ccc(OC)c(OC)c3OC)C12C#N (centres undefined)	.	45µM	.	.	.	.
COc1ccc(NC(=O)Nc2ccc(OC)cc2)cc1	.	.	.	.	?	.
CC(C)c1ccc(NC(=O)CSC2=Nc3ccccc3C3=NC(CCC(=O)NCc4ccco4)C(=O)N23)cc1 (centres undefined)	.	.	.	/	/	.
CCc1ccc2[nH]c(=O)c(CN(Cc3cccnc3)Cc3nnnn3Cc3ccccc3)cc2c1	.	.	?	/	?	/
O=C(Nc1ccc([N+](=O)[O-])cc1)c1ccc(Cn2cc([N+](=O)[O-])cn2)cc1	.	.	.	.	18µM	.
O=C1CCc2cc(-c3csc(-c4ccc(O)cc4)n3)ccc2N1	.	.	/	/	/	/
O=C(c1ccc(Cl)cc1)N1CCN(c2ccc([N+](=O)[O-])c3ncccc23)CC1	?	.	/	23µM	/	/
COc1ccc(Cn2c(SCc3ccc(C(=O)NC4CCCCC4)cc3)nc3cccnc32)cc1	.	.	?	/	18.4µM	.
O=C1NC2CCCCC2C(=O)N1OS(=O)(=O)c1ccccc1 (centres undefined)	.	3.5µM	.	/	.	.
CC(=O)Oc1ccc(-c2ccc(C(=O)Nc3cccc(S(=O)(=O)N4CCOCC4)c3)cc2)cc1	.	.	?	.	13µM	.
CSc1cc2c(s1)c1cnn(Cc3cccc(N)c3)c(=O)c1n2C	/	/	.	/	.	/
CC(=O)c1ccc(NC(=O)/C=C/c2ccc(C)o2)cc1	.	22µM	.	/	?	.
O=[N+]([O-])c1ccc(S(=O)(=O)NCCN2CCOCC2)cc1	.	.	.	.	.	.
Cc1ccc(S(=O)(=O)N2CCC(C(=O)Nc3ccc(Oc4ccccc4)cc3)CC2)cc1	.	.	.	/	?	.
CC(C)C1Cc2c(sc3[nH]c(=S)n(Cc4ccccc4)c(=O)c23)CO1 (centres undefined)	.	.	?	.	16µM	.
COc1ccc(Cn2c(=O)[nH]c3cc(C(=O)N4CCN(c5cc(C)ccc5C)CC4)ccc3c2=O)cc1	.	.	.	/	.[9.27 µM]	.
COc1ccc(CN(Cc2ccccc2)C(=O)c2ccc(NC(C)=O)cc2)cc1COc1ccc(NC(C)=O)cc1	.	.	.	/	?	/
O=[N+]([O-])c1ccc(O)c(C2=NNC(c3ccccc3F)C2)c1 (centres undefined)	.	35µM	.	.	.	.
CCOC(=O)C1=C(C)c2ccccc2N(C(=O)OC)C1(C)C(=O)OCC (centres undefined)	.	35µM	.	/	.	.
COc1ccc(C(=O)N/N=C(\C)c2ccc3c(c2)C2C=CCC2C(c2ccccc2)N3)cc1 (centres undefined)	.	?	.	.	.	.
Cc1ccccc1OCC(=O)Nc1cc(C)c(O)c(-c2nc3ccccc3o2)c1	.	.	/	/	/	/
